Test results from ChEMBL document CHEMBL4513216, “Probing the Open Global Health Chemical Diversity Library for Multistage-Active Starting Points for Next-Generation Antimalarials” (ACS Infect Dis, 2020).
About 8,600 (12%) of roughly 69,000 compounds showed an effect of 50% or more. This is one part of a sample in which strong results are shown more often than they occur.

What follows are molecules tested on Plasmodium berghei (assay: Screen against P. berghei liver stage (PbLuc), transformed with Luciferase, at 10uM). Conditions: tested at 10 uM.
Format: functional, HepG2

| SMILES | INHIBITION [%] |
| --- | --- |
| c1ccc2c(c1)CC(N1CCCC(NCc3ccc4nonc4c3)C1)C2 (stereo unspecified) | 50.1 |
| CC[C@H](Nc1nc(C(C)C)nc2c1cnn2C)c1ccccc1 | 53.6 |
| COC(=O)c1ncccc1N1CCCC1 | -0.71 |
| N#CC(NC(=O)CCCOc1cccnc1)c1ccc(F)cc1F (stereo unspecified) | 66.9 |
| O=C(NCCOc1ccc2c(c1)OCO2)N1CCC1 | 23.4 |
| c1ccc(NCc2ccc(Cn3ccnc3)cc2)nc1 | 6.7 |
| Cc1nnc(NCC2(c3ccccc3)CCOCC2)c(C#N)c1C | 6.67 |
| CN1CCc2nc(C3CCCN(S(=O)(=O)c4ccccc4)C3)ncc2C1 (stereo unspecified) | 29.85 |
| c1ccc(C[C@H]2CN(Cc3nccs3)CC[C@@H]2OCC2CC2)cc1 | 62.5 |
| CCc1noc(C(C)N(C)CC(=O)Nc2cccc(C)c2C)n1 (stereo unspecified) | 41.4 |
| CSc1ccc(S(=O)(=O)NC2CNC(=O)C2)cc1 (stereo unspecified) | 42.1 |
| O=C(NCc1csc(Br)c1)c1cnccn1 | -43.6 |
| O=C(NCc1ccccc1)N1CCC(Oc2ncccc2Cl)CC1 | 22.2 |
| CC(NC(=O)Nc1cccnc1N1CCCC1)c1ccncc1 (stereo unspecified) | 7.12 |
| Cc1noc(C2CCC3(CCN(C(=O)c4ccn(C)n4)CC3)O2)n1 (stereo unspecified) | -0.371 |
| Cc1nc(COC[C@@H]2CCC[C@@]23CNCCO3)cs1 | 48.9 |
| COC(=O)COn1c(SC(C)C)nc2ccccc2c1=O | 28.3 |
| CC(NCCn1cccn1)c1ccccc1F (stereo unspecified) | 27.9 |
| O=C(Nc1cccc(Cl)c1)c1nn(C2CCS(=O)(=O)C2)c2c1CCCC2 (stereo unspecified) | 79.8 |
| CC(C)c1ccc(S(=O)(=O)NC2(CC(N)=O)CCC2)cc1 | 37.7 |
| CC(C)OCc1ccccc1CNC(=O)C(C)S(=O)(=O)C(C)C (stereo unspecified) | 3.84 |
| Cc1cc(-c2cnc(NCc3ccc4c(c3)OCO4)nc2C(C)C)on1 | 90.5 |
| CCN1CCCC1CNCc1cc2cc(OC)ccc2[nH]c1=O (stereo unspecified) | 72.2 |
| CCOc1ccc(C(=O)N2C[C@@H]3CC[C@H]2CN(C(=O)C2CCC2)C3)cc1 | 30.3 |

| SMILES | INHIBITION [%] |
| --- | --- |
| CCc1cccc(CC)c1NC(=O)c1ccccc1N(C)S(C)(=O)=O | 26.9 |
| O=S(=O)(c1cncc(F)c1)N1CCC2(CCOC2)C1 (stereo unspecified) | -15.4 |
| COCCN1CC(=O)N(C(C)C)C(C)(C)C1 | -1.3 |
| COC[C@H]1CC[C@H]2[C@H](CCN2S(=O)(=O)Cc2ccccc2)O1 | -34.6 |
| CCn1cc(CN2CCN(Cc3cc(C)cc(C)c3)C(=O)C2)cc1C#N | -17.8 |
| Cc1nn(Cn2ccc(C(=O)N3CCCC3)n2)c(C)c1Cl | 7.92 |
| O=C1CCCN1Cc1ncn2c1CN(Cc1cccs1)CCC2 | 21.8 |
| CCOCC(=O)N1CCC2(CC1)COCCN2CCOC | 12.1 |
| Cc1cc(N2CCC(Cc3cccnc3)C2)ncn1 (stereo unspecified) | -2.09 |
| Nc1nccnc1CC1CCCN(Cc2cccc3[nH]ccc23)C1 (stereo unspecified) | -1.16 |
| O=C(O)c1nnn(-c2ccc(F)c(F)c2)c1-c1ccncc1 | -6.32 |
| CCNC(=O)C1CCN(Cc2csc(-c3ccc(C)o3)n2)CC1 | 20.2 |
| COc1cccc(C2CN(CCc3ccncc3)CCO2)c1 (stereo unspecified) | 10.5 |
| Cc1nc(CN2CCCC(NCc3nc4ccccc4s3)C2)no1 (stereo unspecified) | 29.2 |
| COc1c(CNCC(O)COc2ccc3c(c2)OCO3)c(C)nn1C (stereo unspecified) | 21.5 |
| Cc1cccc(CN2C(=O)CC[C@@H]3[C@H]2CCN3Cc2nccn2C)n1 | 40.4 |
| CC(C)NC(=O)N1Cc2nccn2CC(CN2CCCC2)C1 (stereo unspecified) | 73 |
| O=C(Nc1cnccn1)[C@@H]1C[C@H]2OCC[C@H]2N(Cc2ccsc2)C1 | -38.9 |
| CC(=O)N1CCCCC1c1nnc2n1CCNC2 (stereo unspecified) | 38.3 |
| Cc1ccc(C(NCC(=O)N2CCNC(=O)C2)C(F)(F)F)cc1 (stereo unspecified) | 18.3 |
| Fc1cccc(Cl)c1CNCCCOc1ccccn1 | 2.61 |
| Cn1nc(C2CCN(C(=O)CCN3CCOCC3)CC2)c2cccnc21 | 32.8 |
| CC(=O)N1C[C@@H](c2ccsc2)[C@@H]2CN(CC3CCCCC3)CC[C@@H]21 | 30.8 |
| CN(Cc1cnn(C)c1)C(=O)c1ccnc(OC2CCC2)c1 | 46.4 |

| SMILES | INHIBITION [%] |
| --- | --- |
| Oc1cc(CN2CCC(O)(Cn3ccnc3)CC2)nc2ccc(F)cc12 | 62.8 |
| Cc1nnc(C2Cc3ccccc3CN2Cc2nc(C(C)C)no2)o1 (stereo unspecified) | -10.1 |
| CN(Cc1ccccn1)C1CC2(CCN(Cc3ccccn3)CC2)C1 | 47.4 |
| Cc1cc(C)c2c(N3CCN(Cc4ncccc4C)CC3)ncnc2n1 | 58.1 |
| O=C(NCCc1coc(-c2ccc(F)cc2)n1)NC1CCC(O)CC1 (stereo unspecified) | 54.6 |
| CN(Cc1cn2c(n1)CN(C(=O)CC1CC1)CC2)Cc1ccco1 | 30.1 |
| FC(F)(F)CCc1ccnc(N2CCN(Cc3ccncc3)CC2)n1 | -0.178 |
| Cc1ccc(S(=O)(=O)N2CCC(Oc3cccnn3)CC2)c(C)c1 | 49.7 |
| CN1CCC(c2nnc3ccc(C(=O)N4CCCCC4)cn23)C1 (stereo unspecified) | 82.8 |
| CCn1cc2c(n1)CN(Cc1sccc1C)CC2COCC1CC1 (stereo unspecified) | 52 |
| COCCN1C(=O)[C@@H]2CC[C@H]1CN(c1nccc(C)n1)C2 | -39.2 |
| CN1CCN(S(C)(=O)=O)c2ccc(F)cc21 | 21.8 |
| Cc1nn(C)c(C)c1CCC(=O)N1CCCC(n2cncn2)C1 (stereo unspecified) | 27.6 |
| CCN(Cc1noc(C2CCC2)n1)C(=O)c1cn2ccsc2n1 | 30 |
| O=C(CN1CCCCC1Cn1cncn1)Nc1ccncc1 (stereo unspecified) | 23.2 |
| Cc1ccnc(C2CN(Cc3cnn(-c4ccccc4C(=O)O)c3)C2)n1 | 14.5375 |
| Cc1ccccc1C(CNC(=O)CSc1nnc(N)s1)N(C)C (stereo unspecified) | 54.7 |
| CCCc1nc(CN2CCN(C(C)c3nc(C4CC4)no3)CC2)no1 (stereo unspecified) | -27.8 |
| N#Cc1cc2c(nc1O)CCCCC2 | 23.4 |
| Cn1cccc1C(=O)N1CC[C@@H]2[C@@H]1CC(=O)N2CC1CCOCC1 | 51.2 |
| Cc1nc(C(=O)N(C)C2CC(=O)N(Cc3ccccc3)C2=O)cs1 (stereo unspecified) | 8.51 |
| CN(Cc1cccnc1)[C@@H]1CN(C(=O)NC2CC2)[C@@H]2CCCO[C@H]12 | 32.2 |
| CCN(CC)C(CNS(=O)(=O)c1ccc(C(N)=O)cc1)c1ccco1 (stereo unspecified) | 54.3 |
